# Reference: PubChem BioAssay AID686977 (Southern Research Specialized Biocontainment Screening …, 2013)
# Screen size: about 9,400 compounds; fewer than 10 were called active. Inconclusive results (about 5%) are left out. Only a sample is shown. Measured potencies and affinities stand elsewhere. Unmarked numbers belong to inactive results. No rule for the calls is given here.
# Test: Vibrio cholerae quorum sensing activators, luminescence (AID 686977)
# Conditions: V. cholerae quorum sensing reporter, 6 h, active compounds read high; dose 50, dose unit µM unless noted
row,Compound,luminescence
1,CCN(CC)c1ncnc2sc(C(=O)N3CCN(c4ccc(OC)cc4)CC3)c(C)c12,160
2,c1cc2c3c(cccc3c1)NC1(CCCCC1)N2,40
3,O=C(Nc1ccc(Cc2ccncc2)cc1)c1ccc(Cl)c([N+](=O)[O-])c1,0
4,COc1cccc(S(=O)(=O)NCc2ccc(C(=O)NCC3CCCO3)cc2)c1 (stereo unspecified),40
5,O=C(Nc1ccc2c(c1)OCCO2)c1ccc(CN2CCOCC2)cc1,0
6,COCCOC(=O)C1=C(C)NC2=C(C(=O)CC(c3cccs3)C2)C1c1ccsc1 (stereo unspecified),40
7,CCN1CCN(c2nc3c(c(=O)[nH]c(=O)n3C)n2CCSc2nc3ccccc3s2)CC1,0
8,CCc1ccc(C2CC(c3ccc(F)cc3)Nc3nc(N)nn32)cc1 (stereo unspecified),40
9,COc1ccccc1C(=O)N1CCNC(=O)C1CC(=O)Nc1cccc(C)c1 (stereo unspecified),0
10,O=C(O)c1[nH]c2ccccc2c1CC(=O)N1CCOCC1,0
11,Cc1cc(C(=O)Nc2c(C)nn(Cc3ccc(F)cc3)c2C)on1,0
12,COC(=O)c1ccc(NC(=O)CN(Cc2ccc(Cl)cc2)S(C)(=O)=O)cc1,0
13,CC(C)SCCCOc1ccc(C(C)(C)C)cc1,0
14,CCOC(=O)C1CCCN(c2c(NCCCN(C)c3ccccc3)c(=O)c2=O)C1 (stereo unspecified),0
15,COC(=O)c1ccc(NC(=O)CSc2nnc(COc3ccc4c(c3)CCCC4)o2)cc1,40
16,CCC(=O)NCCCOc1ccccc1,0
17,O=C(Nc1ccc2c(c1)CCC2)c1cc(S(=O)(=O)N2CCN(c3ccccc3)CC2)ccc1Cl,0
18,CCOC(=O)c1sc2nc(C)cc(C)c2c1NC(=O)c1ccco1,0
19,CCOC(=O)N1CCC(NC(=O)C(Cc2ccccc2)NC(=O)C2CCCCC2)CC1 (stereo unspecified),0
20,CCOc1cc(N2CCOCC2)c(OCC)cc1NC(=O)CN1CCc2ccccc2C1,0
21,CCn1ncc(C2=NOC(C(=O)NCc3ccc(OC)cc3)C2)c1C (stereo unspecified),0
22,COc1ccc(-n2c(Cn3c(=O)sc4ccccc43)nnc2SCC(=O)N2CCCCC2)cc1,0
23,COc1ccc(NC(=O)c2c(NC(=O)CNCc3ccco3)sc3c2CCC3)c(OC)c1,40
24,COC(=O)c1nc2cc(C)ccn2c1F,40

row,Compound,luminescence
1,Cc1ccc(NS(=O)(=O)c2cc(C(N)=O)ccc2C)cc1,0
2,Cc1ccc([N+](=O)[O-])cc1N=Cc1ccc(Br)s1,40
3,CC(=O)N(c1ccc(Br)cc1)C1C=CS(=O)(=O)C1 (stereo unspecified),0
4,Cc1cc2ccccc2n1CCNC(=O)c1cccs1,0
5,Cc1cc(C)nc(NC(=O)c2cnc3sccn3c2=O)n1,0
6,CCn1c(=O)cc(OCC(=O)NCCC(C)C)c2ccccc21,40
7,C=CCNC(=O)CN(c1cccc(Br)c1)S(C)(=O)=O,0
8,CCOC(=O)c1c(-c2ccccc2)csc1NC(=O)c1ccc(S(=O)(=O)N2CC(C)OC(C)C2)cc1 (stereo unspecified),40
9,COc1cc(C(=O)N(Cc2cccc(Cl)c2)C2CCS(=O)(=O)C2)cc(OC)c1OC (stereo unspecified),40
10,Cc1ccc2oc(=O)c3cnn(CC(=O)NC4CCN(Cc5ccccc5)CC4)c3c2c1,0
11,CC(C)C(=O)Nc1nc2cc3c(cc2s1)OCO3,0
12,COC(=O)c1[nH]c2cc(OC)ccc2c1NC(=O)CCN1CCN(c2ccccc2)CC1,40
13,O=C(Nc1cccc(F)c1)c1cccnc1N1CCOCC1,80
14,COc1ccccc1N1CCN(C(=O)Oc2ccccc2)CC1,0
15,COc1cc(S(=O)(=O)N2CCC(N3CCCCC3)CC2)ccc1-n1cnnn1,0
16,CC(Oc1ccc(-c2ccccc2)c(F)c1)c1ccn(S(=O)(=O)c2ccc(F)cc2)n1 (stereo unspecified),120
17,COc1ccccc1NC(=O)C1=C(C)NC(=O)NC1c1ccc(C)cc1 (stereo unspecified),80
18,O=C(O)CCCSCC(=O)Nc1ccccc1,0
19,O=C(C[n+]1ccc(C(=O)N/N=C/c2ccc(OCc3ccccc3)cc2)cc1)c1ccccc1,0
20,CCOC(=O)C1=C(C)Nc2nnnn2C1c1ccc(OC)c(Br)c1 (stereo unspecified),0
21,Cc1c(Cl)cccc1NC(=O)CN1C(=O)CSc2ncccc21,0
22,O=c1cc(NC2CCCCC2)c2ccccc2o1,0
23,CCOc1ccc(CNC(=O)C(CC)n2nc(C)n3c(cc4occc43)c2=O)cc1OC (stereo unspecified),0
24,CNc1ccccc1-c1nc2ccccc2n(C)c1=O,0

row,Compound,luminescence
1,O=C(Nc1ccc(Cl)cn1)C1CCCN1S(=O)(=O)c1ccc(Cl)cc1 (stereo unspecified),0
2,CCC(Oc1ccccc1)C(=O)Nc1ccccc1OC (stereo unspecified),0
3,CCOCCn1c(SCCc2ccccc2)nc2c1c(=O)[nH]c(=O)n2C,0
4,Cc1nn(C2CCS(=O)(=O)C2)c(Cl)c1/C=C/C(=O)OCC(=O)Nc1ccccc1OC(F)F (stereo unspecified),0
5,COc1ccc(S(=O)(=O)Cc2ccc(C(=O)NCc3ccccn3)o2)cc1,0
6,CCOC(=O)N1CCN(C(=O)CSc2nc3c([nH]c4ccccc43)c(=O)n2C)CC1,40
7,C#CCN1C(=O)C2C(C(=O)NC)C3C=CC2(O3)C1C(=O)NCc1ccc(OC)cc1 (stereo unspecified),40
8,CCCNC(=O)C(NS(=O)(=O)c1ccc2c(c1)c(=O)n(C)c(=O)n2C)c1ccccc1 (stereo unspecified),40
9,CN[C@H]1[C@@H](O)[C@H](O[C@H]2[C@@H](O)[C@@H](OC3OC(CN)=CCC3N)[C@H](N)C[C@@H]2N)OC[C@@]1(C)O (stereo partly specified),"40 [dose 10, dose unit µg/mL]"
10,CCc1ccc(CCC(=O)Nc2ccc(C)c(C)c2)o1,0
11,CCc1cccc(OCCOCCN2CCCC2)c1,40
12,CCOC(=O)c1ccccc1NC(=O)c1cc(S(=O)(=O)N2CCOCC2)ccc1F,0
13,Cc1ccc(S(=O)(=O)CCc2nnc(NC(=O)C3CCCO3)s2)cc1 (stereo unspecified),0
14,COC(=O)c1cc(-c2ccc(Br)cc2)n[nH]1,0
15,CN(C)S(=O)(=O)c1ccc(S(=O)(=O)N2CCN(CCC#N)CC2)cc1,40
16,COc1cc(C2Nc3ccc4ncccc4c3C3=C2C(=O)CC(C)(C)C3)cc(OC)c1O (stereo unspecified),0
17,CN(CC(=O)N1CCc2ccccc2C1)S(=O)(=O)c1ccc2c(c1)c(=O)n(C)c(=O)n2C,40
18,CCOc1ccc(CCNC(=O)Cn2c(=O)oc3ccccc32)cc1OCC,0
19,COC(=O)c1cc(=O)n(CCc2ccc(OC)c(OC)c2)c(=Nc2ccc(F)c(Cl)c2)s1,40
20,CCc1nnc(NC(=O)CSc2nnc(-c3ccco3)n2C)s1,0
21,CN/C(=C/[N+](=O)[O-])NCCSCc1csc(CN(C)C)n1,"0 [dose 10, dose unit µg/mL]"
22,CCCCCCN1CC(O)=C(c2ccccc2)C1=N,0
23,CC1CCN(C(=O)CSc2nc3c(cnn3-c3ccc(Cl)cc3)c(=O)[nH]2)CC1,0
